Values joined by “and” are separate entries in the source; they are usually repeats but may differ in a detail not shown here. Equal values may be shown once. Screen size: about 5,500 compounds; about 2,000 (36%) were called active. About 18% were inconclusive and are not listed. No stated cut-off is given here; in the data, active means normalized growth mostly below about 0.91 (no sharp cut-off); inconclusive means no clear call, values can overlap the other calls; inactive means mostly above about 0.92. The list shows a part of the results.
Assay: chemical genetic growth profiling, strain panel (AID 1159580);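 further: tested at 20 µM; growth read once vehicle control cultures reached saturation at 30 °C; 1 = growth at the plate median or of vehicle wells; lower values mean less growth of the strain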
Conditions: S. cerevisiae deletion strains, growth OD

Measured: normalized growth

CCCC(=O)O[C@]1(C(=O)CO)CCC2[C@@H]3CCC4=CC(=O)CC[C@]4(C)C3[C@@H](O)C[C@@]21C (stereo not given in full)
inactive: locus YAL013W, strain DEP1, active compounds read low 1.01 | locus YAL021C, strain ccr4, active compounds read low 0.997 | locus YAL026C, strain drs2, active compounds read low 1.02 | locus YAL030W, strain snc1, active compounds read low 1 | locus YBL061C, strain skt5, active compounds read low 1 | locus YBR009C, strain hhf1, active compounds read low 1 | locus YBR021W, strain FUR4, active compounds read low 1.02 | locus YBR023C, strain chs3, active compounds read low 1 | locus YBR171W, strain sec66, active compounds read low 1.01 | locus YBR229C, strain ROT2, active compounds read low 1.02 | locus YBR231C, strain swc5, active compounds read low 1 | locus YBR279W, strain paf1, active compounds read low 0.996 | locus YCL011C, strain gbp2, active compounds read low 1.01 | locus YCL016C, strain dcc1, active compounds read low 1.01 | locus YCL029C, strain bik1, active compounds read low 0.983 | locus YCL061C, strain MRC1, active compounds read low 1 | locus YCL069W, strain vba3, active compounds read low 1 | locus YCR088W, strain abp1, active compounds read low 1.01 | locus YDL005C, strain med2, active compounds read low 1.01 | locus YDL035C, strain GPR1, active compounds read low 0.997 | locus YDL040C, strain nat1, active compounds read low 1.01 | locus YDL074C, strain BRE1, active compounds read low 1.01 | locus YDL101C, strain DUN1, active compounds read low 1.01 | locus YDL134C, strain PPH21, active compounds read low 1.01 | locus YDL185W, strain tfp1, active compounds read low 0.965 | locus YDL192W, strain arf1, active compounds read low 0.98 | locus YDR001C, strain nth1, active compounds read low 1.01 | locus YDR069C, strain doa4, active compounds read low 1.01 | locus YDR101C, strain arx1, active compounds read low 1.01 | locus YDR137W, strain rgp1, active compounds read low 1.01 | locus YDR150W, strain NUM1, active compounds read low 1.01 | locus YDR159W, strain sac3, active compounds read low 0.998 | locus YDR162C, strain NBP2, active compounds read low 0.991 | locus YDR195W, strain ref2 0.99 | locus YDR297W, strain sur2, active compounds read low 1.01 | locus YDR318W, strain mcm21, active compounds read low 1 | locus YDR334W, strain swr1, active compounds read low 1.02 | locus YDR335W, strain msn5, active compounds read low 1 | locus YDR388W, active compounds read low 0.976 | locus YDR392W, strain spt3, active compounds read low 1.01 | locus YDR502C, strain sam2, active compounds read low 0.981 | locus YEL003W, strain gim4, active compounds read low 1.01 | locus YEL037C, strain rad23, active compounds read low 1 | locus YEL061C, strain CIN8 (second series), active compounds read low 1.01 | locus YEL061C, strain CIN8, active compounds read low 1 | locus YER015W, strain faa2, active compounds read low 1.01 | locus YER016W, strain bim1, active compounds read low 1.01 | locus YER110C, active compounds read low 0.946 | locus YER111C, strain swi4, active compounds read low 1.01 | locus YER155C, strain BEM2 (second series), active compounds read low 1.01 | locus YER155C, strain BEM2, active compounds read low 1.02 | locus YER167W, strain BCK2, active compounds read low 1.01 | locus YFR010W, strain ubp6, active compounds read low 1.01 | locus YGL078C, strain dbp3, active compounds read low 0.978 | locus YGL086W, strain mad1, active compounds read low 0.99 | locus YGL167C, strain pmr1, active compounds read low 1.01 | locus YGL173C, strain kem1, active compounds read low 1 | locus YGL227W, strain vid30, active compounds read low 1.02 | locus YGL240W, strain doc1, active compounds read low 1.01 | locus YGL248W, strain PDE1, active compounds read low 1.02 | locus YGL253W, strain hxk2, active compounds read low 1.01 | locus YGR135W, strain pre9, active compounds read low 0.939 | locus YGR229C, strain SMI1, active compounds read low 0.987 | locus YGR252W, strain gcn5, active compounds read low 0.94 | locus YHR013C, strain ard1, active compounds read low 1.01 | locus YHR027C, strain rpn1, active compounds read low 1 | locus YHR030C, strain SLT2, active compounds read low 1.01 and 1.04 | locus YHR079C, strain IRE1 (second series), active compounds read low 0.997 | locus YHR079C, strain IRE1, active compounds read low 1.05 | locus YHR094C, strain hxt1, active compounds read low 0.984 | locus YHR129C, strain ARP1, active compounds read low 1.01 | locus YHR142W, strain chs7, active compounds read low 1.02 | locus YHR200W, strain rpn10, active compounds read low 0.994 | locus YIL066C, strain RNR3, active compounds read low 1.02 | locus YIL073C, strain SPO22, active compounds read low 0.867 | locus YIL125W, strain kgd1, active compounds read low 0.994 | locus YIR030C, strain dcg1, active compounds read low 0.994 | locus YJL092W, strain hpr5, active compounds read low 1.01 | locus YJL095W, strain BCK1 (second series), active compounds read low 1 | locus YJL095W, strain BCK1, active compounds read low 1.01 and 1.05 | locus YJL115W, strain asf1, active compounds read low 1.02 | locus YJL129C, strain trk1, active compounds read low 1.01 | locus YJL134W, strain LCB3, active compounds read low 1.01 | locus YJL154C, strain vps35, active compounds read low 1.01 | locus YJL164C, strain tpk1, active compounds read low 1.01 | locus YJL166W, strain qcr8, active compounds read low 1.01 | locus YJL168C, strain set2, active compounds read low 0.976 | locus YJL187C, strain SWE1 (second series), active compounds read low 1.01 | locus YJL187C, strain SWE1, active compounds read low 1 | locus YJR043C, strain POL32, active compounds read low 0.992

Reference: PubChem BioAssay AID1159580 (chemical genetic matrix, 2015)
